Screen size: about 5,500 compounds; about 2,000 (36%) were called active. Inconclusive results (about 18%) are left out. Rule as the data show it: active = normalized growth mostly below about 0.91 (no sharp cut-off); inconclusive = no clear call, values can overlap the other calls; inactive = mostly above about 0.92. This is one part of the list.
Assay: chemical genetic growth profiling, strain panel (AID 1159580);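 also: tested at 20 µM; growth read once vehicle control cultures reached saturation at 30 °C; 1 = growth at the plate median or of vehicle wells; lower values mean less growth of the strain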
Details: S. cerevisiae deletion strains, growth OD
[1] = locus YAL013W, strain DEP1, hits give low values
[2] = locus YJR075W, strain HOC1, hits give low values
[3] = locus YMR263W, strain SAP30, hits give low values
[4] = locus YMR307W, strain GAS1, hits give low values
[5] = locus YNL153C, strain GIM3, hits give low values
[6] = locus YNL322C, strain KRE1, hits give low values
[7] = locus YPL241C, strain CIN2, hits give low values
[8] = locus YAL040C, strain CLN3, hits give low values
[9] = locus YER002W, strain NOP16, hits give low values
[10] = locus YNL175C, strain NOP13, hits give low values
[11] = locus YNL224C, strain SQS1, hits give low values
[12] = locus YOR083W, strain WHI5 (second series), hits give low values

Measured: normalized growth

O=C1CSC(c2cccnc2)N1c1ccc(Cl)cc1 (stereo not given)
inactive: [1] 1 | locus YBR229C, strain ROT2, hits give low values 0.997 | locus YDL101C, strain DUN1, hits give low values 0.978 | locus YDR150W, strain NUM1, hits give low values 0.997 | locus YEL061C, strain CIN8, hits give low values 0.977 | locus YGR078C, strain PAC10, hits give low values 1 | locus YGR229C, strain SMI1, hits give low values 0.984 | locus YHR030C, strain SLT2, hits give low values 1.12 | locus YHR087W, strain rtc3, hits give low values 0.98 | locus YJR043C, strain POL32, hits give low values 0.983 | [2] 1 | locus YKL190W, strain CNB1, hits give low values 0.997 | locus YLR058C, strain SHM2 (second series), hits give low values 1.01 | locus YLR085C, strain ARP6, hits give low values 1 | locus YML094W, strain GIM5, hits give low values 0.957 | locus YMR219W, strain ESC1, hits give low values 0.992 | [3] 1.04 | [4] 1.01 | [5] 1.01 | locus YNL298W, strain CLA4 (second series), hits give low values 1 | [6] 0.995 | locus YNR030W, strain Alg12, hits give low values 0.994 | locus YPL055C, strain LGE1, hits give low values 0.986 | [7] 1.04 | locus YPR135W, strain CTF4, hits give low values 1.05
active: locus YLR039C, strain RIC1, hits give low values 0.723 | locus YLR262C, strain YPT6, hits give low values 0.677

CN1C(=O)CCC1c1cccnc1 (stereo not given)
inactive: [1] 1.02 | [8] 1.02 | [9] 1 | [2] 1.01 | [10] 0.999 | [11] 1.01 | [12] 1.02 | [7] 1.01

CCC1(C2=NCCN2)Cc2ccccc2O1 (stereo not given)
inactive: locus YAL021C, strain ccr4, hits give low values 0.996 | locus YAL026C, strain drs2, hits give low values 1.01 | locus YAL030W, strain snc1, hits give low values 1.01 | [8] 1.07 | locus YBL061C, strain skt5, hits give low values 1 | locus YBR009C, strain hhf1, hits give low values 1.01 | locus YBR023C, strain chs3, hits give low values 1.01 | locus YBR171W, strain sec66, hits give low values 1.02 | locus YBR231C, strain swc5, hits give low values 0.998 | locus YBR279W, strain paf1, hits give low values 1.01 | locus YCL011C, strain gbp2, hits give low values 1.02 | locus YCL016C, strain dcc1, hits give low values 1 | locus YCL061C, strain MRC1 (second series), hits give low values 1.01 | locus YCL061C, strain MRC1, hits give low values 1 | locus YCL069W, strain vba3, hits give low values 1.01 | locus YCR088W, strain abp1, hits give low values 1.02 | locus YDL005C, strain med2, hits give low values 1 | locus YDL040C, strain nat1, hits give low values 1.01 | locus YDR001C, strain nth1, hits give low values 1.01 | locus YDR069C, strain doa4, hits give low values 1 | locus YDR137W, strain rgp1, hits give low values 1.01 | locus YDR159W, strain sac3, hits give low values 0.991 | locus YDR195W, strain ref2 0.967 | locus YDR297W, strain sur2, hits give low values 1 | locus YDR334W, strain swr1, hits give low values 1.01 | locus YDR335W, strain msn5, hits give low values 1.01 | locus YDR363W, strain ESC2, hits give low values 1.03 | locus YDR392W, strain spt3, hits give low values 0.818 | locus YEL003W, strain gim4, hits give low values 1.01 | locus YEL037C, strain rad23, hits give low values 1.01 | locus YEL061C, strain CIN8 (second series), hits give low values 1.01 | [9] 1.01 | locus YER015W, strain faa2, hits give low values 1 | locus YER016W, strain bim1, hits give low values 1.01 | locus YER111C, strain swi4, hits give low values 1.01 | locus YER155C, strain BEM2 (second series), hits give low values 0.973 | locus YFR010W, strain ubp6, hits give low values 1.01 | locus YGL167C, strain pmr1, hits give low values 1 | locus YGL173C, strain kem1, hits give low values 1.01 | locus YGL227W, strain vid30, hits give low values 1.01 | locus YGL240W, strain doc1, hits give low values 0.989 | locus YGL253W, strain hxk2, hits give low values 1.02 | locus YHR013C, strain ard1, hits give low values 0.964 | locus YHR027C, strain rpn1, hits give low values 1.01 | locus YHR142W, strain chs7, hits give low values 1.02 | locus YJL092W, strain hpr5, hits give low values 1.01 | locus YJL095W, strain BCK1 (second series), hits give low values 1.01 | locus YJL115W, strain asf1, hits give low values 1 | locus YJL129C, strain trk1, hits give low values 0.996 | locus YJL154C, strain vps35, hits give low values 1.01 | locus YJL164C, strain tpk1, hits give low values 0.995 | locus YJL166W, strain qcr8, hits give low values 1 | locus YJL187C, strain SWE1, hits give low values 1.01 | locus YKL160W, strain elf1, hits give low values 0.99 | locus YKR026C, strain gcn3, hits give low values 1.02 | locus YKR091W, strain srl3, hits give low values 1 | locus YLL001W, strain dnm1, hits give low values 1.01 | locus YLL026W, hits give low values 1 | locus YLL041C, strain sdh2, hits give low values 1.01 | locus YLR027C, strain aat2, hits give low values 1.01 | locus YLR221C, strain rsa3, hits give low values 1.01 | locus YLR258W, strain gsy2, hits give low values 1 | locus YLR262C, strain YPT6 (second series), hits give low values 0.995 | locus YLR320W, strain mms22, hits give low values 1 | locus YLR342W, strain FKS1, hits give low values 1 | locus YLR357W, strain rsc2, hits give low values 1.01 | locus YLR370C, strain arc18, hits give low values 1.01 | locus YLR384C, strain iki3, hits give low values 1.01 | locus YML120C, strain ndi1, hits give low values 1.01 | locus YMR058W, strain fet3, hits give low values 1.01 | locus YMR125W, strain sto1, hits give low values 1.01 | locus YMR129W, hits give low values 1 | locus YMR205C, strain PFK2, hits give low values 1 | locus YMR231W, strain pep5, hits give low values 1 | [3] 1.01 | [4] 1.03 | locus YNL071W, strain lat1, hits give low values 1.01 | [5] 0.99 | [10] 1.01 | locus YNL197C, strain WHI3, hits give low values 1.01 | locus YNL209W, strain ssb2, hits give low values 1 | [11] 1.01 | locus YNL248C, strain rpa49, hits give low values 1 | locus YNL322C, strain KRE1 (second series), hits give low values 1 | [6] 1.01 | locus YNR049C, strain mso1, hits give low values 1.01 | locus YOR001W, strain rrp6, hits give low values 1 | locus YOR070C, strain gyp1, hits give low values 1.01 | locus YOR080W, strain dia2, hits give low values 0.994 | [12] 1 | locus YOR083W, strain WHI5, hits give low values 0.994 | locus YOR106W, strain vam3, hits give low values 1.01 | locus YOR265W, strain rbl2, hits give low values 1.01 | locus YOR270C, strain vph1, hits give low values 1.03 | locus YOR290C, strain snf2, hits give low values 0.965 | locus YPL051W, strain arl3, hits give low values 1 | locus YPL078C, strain atp4, hits give low values 1 | locus YPL106C, strain sse1, hits give low values 0.984 | locus YPL240C, strain hsp82, hits give low values 0.991 | [7] 1.01
